Compound activity deposited in PubChem BioAssay by National Center for Advancing Translational Sciences (NCATS).
The list is not random: actives were taken first. Their share in the collection is about 7.8%.
LASV entry inh: inhibitors of Lassa virus binding or cell entry; actives 1.2% (n = 300,000); AID 540256; Potency, µM (doses to about 37.9 µM), for inactives: at the top dose activity change, negative = inhibition, actives largely listed as inhibitors; Lassa virus pseudotype entry inhibition, cell reporter; calls by dose curve; tested in HEK293 cells; further: potency means the concentration at half of the fitted maximal effect; nearly all actives have a fitted effect of over 50% in size
HCV inhibitor: blocks hepatitis C virus | Huh7.5.1 HCVcc-Cre infection, luciferase reporter, 44 h | Potency, µM (series often up to 41.8 µM), for the others: top-dose activity change, negative = inhibition, usual class: inhibitors | actives 3.4% (n = 340,000) | AID 651820; active means well fitted inhibition curve with a large enough effect; inconclusive means small, poorly fitted or top-dose-only effect, or another doubt; inactive means no such curve, though single readings can be large or run the other way; further: potency means the concentration at half of the fitted maximal effect
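Compounds are dispensed onto cells plated 4 h earlier at 1,000 per well, with HCVcc-Cre virus (about 0.5 moi) added next. Following 44 h of culture, luminescent signal is measured for 15 sec after 15 min with substrate at room temperature.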
Marburg entry inh: inhibitors of Marburg virus binding or cell entry; Potency, µM (titrated, usually from 37.8 µM), for inactives: top-dose activity change, negative = inhibition, hits mostly inhibitors; Marburg virus pseudotyped entry inhibition, cell reporter; actives 1.8% (n = 300,000); calls by dose curve; tested in HEK293 cells; further: potency means the concentration at half of the fitted maximal effect
HCMV antiviral: human cytomegalovirus inhibition. HFF cells, HCMV-luciferase reporter, 72 h; active compounds read low. activity change, negative = inhibition, % at 57.5 µM. actives 4.5% (n = 410,000). AID 1259415; in the data active means activity change below about -60%; inconclusive means no clear call, values can overlap the other calls; inactive means above about -39%
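Two-dose cell screen: HFF monolayers treated with compounds and infected with luciferase-expressing HCMV at 1 PFU/cell, 72 h at 37C, then lysed for luciferase measurement.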
VACV Venus inh: inhibitors of vaccinia virus (Venus reporter). Vaccinia virus Venus reporter expression, fluorescence. Potency, µM (series often up to 36.5 µM), for inactives: at the top dose activity change, negative = inhibition, actives largely listed as inhibitors. actives 0.46% (n = 330,000). AID 720580; calls by dose curve; tested in A549 cells; further: potency means the concentration at half of the fitted maximal effect; nearly all actives have a fitted effect of over 30% in size
Vaccinia mCherry: vaccinia inhibition (mCherry reporter); actives 0.63% (n = 310,000); AID 720579; Potency, µM (titrated, usually from 36.5 µM), for the others: top-dose activity change, negative = inhibition, most hits filed as inhibitors; Vaccinia virus mCherry reporter infection, fluorescence; calls by dose curve; tested in A549 cells; further: potency means the concentration at half of the fitted maximal effect; nearly all actives have a fitted effect of over 35% in size
* = called active by the depositor; i = inactive; ? = inconclusive; nt = no result given; [ ] = dose if it differs, or a comment. On the % scale 0 is the no-effect control and ±100 the full control effect.

SMILES | LASV entry inh | HCV inhibitor | Marburg entry inh | HCMV antiviral | VACV Venus inh | Vaccinia mCherry
Cc1ccc(-n2c(C)nc3c(cnn3-c3ccc(C)c(C)c3)c2=O)cc1C | nt | -3.2% | nt | -66.5* | ? | -23.2%
Cc1cccc(Cn2cc(S(=O)(=O)c3ccc(Cl)cc3)c(=O)c3cc4c(cc32)OCO4)c1 | -9.0%[46.1 µM] | nt | -6.6%[46.1 µM] | -2.1 | -2.9% | -3.9%
O=C(Nc1ccc(F)cc1)N1CCCN(c2ccc(C(F)(F)F)cn2)CC1 | -11.9%[46.1 µM] | ? | ? | -61.9* | -18.3% | i
c1ccc(COCCN2CCN(CCOCc3ccccc3)CC2)cc1 | -3.2% | -21.2% | ? | -2.6 | nt | nt
Cc1onc(-c2c(F)cccc2Cl)c1-c1ncc(-c2ccc(Cl)cc2)o1 | nt | nt | nt | -76.0* | nt | nt
Cc1ccc(-c2onc(C)c2C)cc1S(=O)(=O)N1CCCCC1 | -26.2%[46.1 µM] | nt | nt | ? | ? | -25.4%
NC(=O)c1c(NC(=O)c2nc(SCc3ccccc3F)ncc2Cl)sc2c1CCCC2 | 3.9%[46.1 µM] | nt | 23.1%[46.1 µM] | 9.2 | 10.9% | -0.5%
COc1ccc(/C=c2\s/c(=C\C(=O)C(C)(C)C)[nH]c2=O)cc1O | nt | ? | 0.6% | -5.4 | nt | nt
CCOCCCn1c(SCC(=O)Nc2ccc(F)cc2)nc2c(sc3ccccc32)c1=O | 0.0%[46.1 µM] | nt | nt | -13.0 | -22.2% | -16.5%
CCCCC(=O)Nc1ccccc1C(=O)N1CCOCC1 | -10.0% | 6.9% | 10.6% | -2.8 | nt | nt
COc1cccc(NC(=O)CCc2nc(-c3ccc(C(C)(C)C)cc3)no2)c1 | ? | nt | ? | -82.1* | -1.9% | 0.8%
COc1cccc(-c2csc(N3CCN(C(=S)Nc4ccc(Cl)cc4)CC3)n2)c1 | -25.8% | 12.6µM* | ? | 33.0 | -27.0% | ?
C=CCC[C@@H](Cc1ccc(F)cc1)C(=O)OC[C@@H](Cc1ccccc1)NC(=O)[C@H](CC=C)CC(=O)NCCO | nt | 7.08µM* | nt | -20.4 | ? | -2.9%
CC(C)NC(=O)C1CC(=O)N(CCc2ccc(F)cc2)C1 (centres undefined) | nt | nt | nt | -3.8 | 3.5% | i
COc1ccc(CNc2ncnc3c2c(-c2ccccc2)cn3-c2cccc(C)c2)cc1 | 0.6%[46.1 µM] | nt | nt | ? | -14.4% | -8.8%
NC(=O)c1sc2nc3c(c(-c4ccco4)c2c1N)CCC3 | -14.4% | 22.4µM* | -18.4% | -73.3* | ? | ?
Cc1cccc(C(=O)NC2CCN(S(=O)(=O)c3cccc(F)c3)CC2)c1 | nt | -23.0% | nt | -60.4* | nt | nt
CCOC(=O)c1ccc(NC(=O)c2cccc(S(=O)(=O)N3CCOCC3)c2)cc1 | ? | 3.55µM* | ? | -23.1 | ? | nt
CCC(=O)Nc1ccccc1-c1nc2ccccc2n(Cc2cccc(Br)c2)c1=O | -1.2%[46.1 µM] | nt | -2.7%[46.1 µM] | 3.9 | ? | -26.3%
COc1ccc(CNc2nc(Cl)nc3nc[nH]c23)cc1 | nt | nt | nt | nt | -17.0% | 2.8%
Cc1ccc(NC(=O)c2cc3c(s2)CCCC3)cc1S(=O)(=O)Nc1ccccc1Cl | 11.2µM* | ? | ? | -81.7* | ? | ?
Cc1cccc(NC(=S)NC(C)(C)CC(C)(C)C)c1 | -14.0%[46.1 µM] | -23.8% | ? | -64.5* | -15.7% | -25.1%
COc1ccccc1/C=C/C=N/Nc1cccc(C(=O)O)c1 | 5.01µM* | -22.1% | ? | 116.1 | -24.3% | ?
Cc1cc(=O)[nH]c2c1cnn2Cc1ccccc1 | 12.9% | 12.2% | 26.4% | 22.6 | -7.4% | nt
[2H]c1c([2H])c([2H])c(C(=O)c2sc(N3CCCCCC3)nc2-c2ccccc2)c([2H])c1[2H] | -11.3% | 22.4µM* | ? | -11.8 | -12.4% | nt
SMILES | LASV entry inh | HCV inhibitor | Marburg entry inh | HCMV antiviral | VACV Venus inh | Vaccinia mCherry
Cc1ccc2c(/C=C/c3ccc(N(C)C)cc3)ccnc2c1C | nt | nt | nt | nt | -1.1% | -7.2%
CCn1nnc(-c2ccccc2NC(=O)c2cnccn2)n1 | 8.4% | 11.2µM* | -1.1% | -6.3 | -18.7% | -9.0%[1.46 µM]
Cc1ccc(NC(=S)NCc2ccc(S(N)(=O)=O)cc2)cc1Cl | 16.5% | -28.7% | -5.0%[46.1 µM] | -80.9* | -5.7% | -4.8%
c1ccc(N2CCCCC2)c(Nc2nc3ccccc3n3cnnc23)c1 | ? | 6.31µM* | ? | ? | -0.2% | ?
O=C(Nc1cccc2ncccc12)c1ccc(F)cc1 | 7.7% | -0.5% | -4.8% | -63.9* | -3.0% | -13.8%
CCOC(=O)[C@@H]1[C@H]2COc3cc(OC)ccc3[C@@H]2N2C(=O)N(c3ccc(C(F)(F)F)cc3)C(=O)[C@@]12C | nt | -13.1% | nt | -34.3 | -10.4% | -2.9%
COc1ccc(CC(=O)NC2CC(=O)N(c3cccc(F)c3)C2)cc1 (centres undefined) | 4.0%[46.1 µM] | nt | nt | ? | -7.2% | -10.4%
O=C(c1[nH]c2ccccc2c1Sc1ccc(Cl)cc1)N1CCCCC1 | 25.7%[46.1 µM] | nt | -0.6%[46.1 µM] | 31.5 | -12.0% | -4.1%
NC(=S)Nc1ncc(C(F)(F)F)cc1Cl | 15.3% | -13.9% | -14.8%[46.1 µM] | -92.0* | -9.1% | -9.4%
CN(C)CCCNC(=O)C(=O)Nc1ccc2c(c1)N(S(=O)(=O)c1cccs1)CCC2 | 3.8%[46.1 µM] | 8.91µM* | ? | ? | -22.4% | -2.5%
CCCn1c2ccccc2c2cnn(CC(=O)N3CCC(C(=O)OCC)CC3)c(=O)c21 | -18.4%[46.1 µM] | nt | nt | -22.9 | -11.7% | -0.1%
COc1ccccc1CN1C[C@@H]2C[C@@H](c3ccccc3C)N3CCC[C@@]23C1=O | nt | ? | nt | -7.3 | -16.3% | -7.7%
CCC(=O)N1CCc2cc(Br)cc(S(=O)(=O)NCCc3cccc(C)c3)c21 | -2.4%[46.1 µM] | nt | nt | ? | -14.0% | -9.7%
CCCCCn1c(=O)[nH]c2cc(C(=O)NCc3ccc(OC)cc3)ccc2c1=O | 8.2%[46.1 µM] | nt | -7.6%[46.1 µM] | -15.3 | 6.5% | 6.0%
CCC(=O)Nc1ccccc1-c1nc2ccccc2n(CC(=O)c2ccc(Cl)cc2)c1=O | -9.4%[46.1 µM] | nt | 2.4%[46.1 µM] | 72.8 | -4.3% | -6.4%
